Reference: PubChem BioAssay (NCATS)
Results filed as inconclusive are left out. A call without a number means that no potency is given here. The source made the active and inactive calls. Unless noted, calls follow the shape of the full dose curve.

How the values were obtained:
[1] = qHTS assay for small molecule agonists of retinoid X receptor alpha signaling (AID 588544); details: HEK293T RXRa-UAS-bla, beta-lactamase reporter, 18 h; 530 nm emission
[2] = molecular target: Retinoic acid receptor RXR-alpha (Homo sapiens) (UniProt P19793); test: as above; details: HEK293T RXRa-UAS-bla, beta-lactamase reporter, 18 h; series mostly up to 76.7 µM
[3] = molecular target: Thyroid hormone receptor beta (Homo sapiens) (UniProt P10828); test: qHTS assay for small molecule agonists of thyroid hormone receptor beta signaling (AID 588545); details: TR-UAS-bla GripTite HEK 293, beta-lactamase ratio, agonist mode, 18 h, percent of T3 response, DMSO as zero; series mostly up to 76.7 µM
Summary of the method: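 TR-UAS-bla-GripTite HEK 293 cells in medium with 2% charcoal/dextran FBS, 0.1 mM NEAA and 1 mM sodium pyruvate were treated with titrated compounds for 18 hrs at 37 C. Beta-lactamase reporter was read with CCF4 dye (ex 405, em 460/530 nm); EC50 from Hill fits.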

[4] = qHTS assay for small molecule antagonists of retinoid X receptor alpha signaling (AID 588546; active = well fitted inhibition curve with a large enough effect in the signal ratio, with a control signal flat, not every such curve was filed as active; the % refers to the signal ratio;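 also: cells stimulated with 9-cis-retinoic acid as agonist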); details: HEK293T RXRa-UAS-bla, beta-lactamase ratio, antagonist mode; measured here: W530 green channel, cytotoxicity proxy
Summary of the method: (§1)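 Beta-lactamase reporter inhibition, read as CCF4 fluorescence ratio (ex 405, em 460/530 nm) after 2 h at RT. HEK293T UAS-bla cells, 2500/well, were stimulated with 9-cis-RA at 500 or 100 nM final alongside test compound for 18 h at 37 C.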

[5] = molecular target: Retinoic acid receptor RXR-alpha (Homo sapiens) (UniProt P19793); test: as above; details: HEK293T RXRa-UAS-bla, beta-lactamase ratio, antagonist mode
Summary of the method: as §1

[6] = molecular target: Thyroid hormone receptor beta (Homo sapiens) (UniProt P10828); test: qHTS assay for small molecule antagonists of thyroid hormone receptor beta signaling (AID 588547; active = well fitted inhibition curve with a large enough effect in the signal ratio, with a control signal flat, not every such curve was filed as active; the % refers to the signal ratio;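 also: cells stimulated with 0.4 nM T3 agonist during compound exposure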); details: TR-UAS-bla HEK293, beta-lactamase ratio, antagonist mode, 18 h
Summary of the method: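 TR-UAS-bla GripTite HEK293 cells in 2% charcoal/dextran FBS medium were preincubated 4 h at 37 C, given compound (0.59 nM to 92 uM) plus 0.4 nM T3 (final) for 18 h, then CCF4 for 2 h at RT; Hill fit gave IC50.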

[7] = molecular target: Voltage-gated inwardly rectifying potassium channel KCNH2 (Homo sapiens) (UniProt Q12809); test: qHTS Assay for Small Molecule Inhibitors of the Human hERG Channel Activity (AID 588834; active = well fitted curve in the direction sought with a large enough effect; an effect the other way counts as inactive or inconclusive;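 also: top concentration of the series differs between compounds; lower thallium flux fluorescence means stronger hERG block; nearly all actives have a fitted effect of over 50% in size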); details: U2OS BacMam hERG, FluxOR thallium flux fluorescence; series mostly up to 92.2 µM
Summary of the method: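 Step 1: BacMam hERG transduction of U2OS, 4 hrs RT. Step 2: overnight 37 °C, plate 2000 cells/well, 4 hr. Step 3: FluxOR load, compound 10 min, stimulate, read fluorescence.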

[8] = qHTS assay for small molecule activators of the nuclear factor-kappa B (NF-kB) signaling pathway (AID 651749; active = well fitted activation curve with a large enough effect in the signal ratio; the % refers to the signal ratio); details: NF-kB-bla ME-180 cells, beta-lactamase FRET ratio, 16 h; stronger effect = higher value
Summary of the method: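 Human ME-180 cervical cells with an NF-kB-bla construct; compounds added via 23 nL pin transfer, DMSO as vehicle; incubation 16 hr. Reporter activity measured by FRET disruption.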

[9] = qHTS assay for small molecule disruptors of the mitochondrial membrane potential - 1 hr assay (AID 651754); details: series mostly up to 92.2 µM; also: nearly all actives have a fitted effect of over 35% in size
Summary of the method: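 Loss of mitochondrial potential shifts the cationic dye from red mitochondrial aggregates to green cytoplasmic monomers. Cells (HepG2) are treated with compound for 1 hr before a 30 min dye incubation at 37C.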

[10] = qHTS assay for small molecule disruptors of the mitochondrial membrane potential - 5 hr assay (AID 651755); details: JC-1-type ratio dye; series mostly up to 92.2 µM; also: nearly all actives have a fitted effect of over 40% in size
Summary of the method: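 Seed HepG2 overnight, add compound, incubate 5 hr at 37C and 5% CO2, stain 30 min with Mito-MPS, then measure monomer (490/535 nm) and aggregate (540/590 nm) fluorescence.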

[11] = molecular target: Tumor necrosis factor (Homo sapiens) (UniProt P01375); test: qHTS assay to identify small molecules that stimulate Tumor Necrosis Factor-alpha (TNF-alpha) secretion (AID 651757; active = well fitted curve in the direction sought with a large enough effect in the signal ratio; the % refers to the signal ratio); details: Human cells, HTRF 665/615 ratio; series mostly up to 92.2 µM
Summary of the method: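 Human monocytic THP-1 cells are plated, treated with compound and held at 37 C for 17 hrs. Labeled anti-TNF-alpha antibody mixture is then added; after 3 hr at room temperature, TR-FRET signal reports secreted TNF-alpha.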

[12] = qHTS assay for environmental chemicals that activate the Aryl hydrocarbon Receptor (AhR) signaling pathway (AID 651777; active = well fitted curve in the direction sought with a large enough effect; an effect the other way counts as inactive or inconclusive; also: nearly all actives have a fitted effect of over 15% in size); details: 1A2-DRE human hepatoma cells, luciferase, 24 h; activation: stronger effect = higher value
Summary of the method: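 Concentration–response screening used 1,200 1A2-DRE cells per well, 24 hr compound exposure (37 C, 5% CO2), and One-Glo luminescence as the AhR-driven CYP1A2 reporter signal.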

[13] = molecular target: Peroxisome proliferator-activated receptor alpha (Homo sapiens) (UniProt Q07869); test: qHTS assay for small molecule agonists of the peroxisome proliferator-activated receptor alpha (PPARalpha) signaling pathway (AID 651778; active = well fitted curve in the direction sought with a large enough effect; an effect the other way counts as inactive or inconclusive); details: PathHunter PPARalpha complementation, chemiluminescence, 6 h; stronger effect = higher value
Summary of the method: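 Cells plated at 2,000/well and held overnight at 37 C, 5% CO2, then compound added by pin tool for 6 hr; after PathHunter detection reagent and 60 min at room temperature, chemiluminescence from enzyme complementation was read.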

[14] = molecular target: Nuclear receptor ROR-gamma (Homo sapiens) (UniProt P51449); test: qHTS assay for small molecule antagonists of the retinoid-related orphan receptor gamma (ROR-gamma) signaling pathway (AID 651802; active = well fitted curve in the direction sought with a large enough effect; an effect the other way counts as inactive or inconclusive;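 also: CHO cells with doxycycline-induced ROR-gamma expression; nearly all actives have a fitted effect of over 60% in size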); details: ROR-gamma antagonist cell reporter assay; series mostly up to 92.2 µM
Summary of the method: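 Steps: cells dispensed; compound or DMSO transferred by pin tool; doxycycline added to induce the ROR response element-driven luciferase; plates held 16hr at 37C; ONE-Glo added and luminescence measured.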

[15] = qHTS assay for small molecule agonists of the antioxidant response element (ARE) signaling pathway measured by Nrf2-dependant transcriptional activity (AID 720636; active = well fitted curve in the direction sought with a large enough effect in the repeat runs; an effect the other way counts as inactive or inconclusive;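 also: HepG2 cells with an ARE-driven luciferase reporter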); details: ARE-luc HepG2, Nrf2 luciferase reporter, 16 h; series mostly up to 92.4 µM
Summary of the method: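 Attachment 6 hr at 37 C, then compound versus DMSO vehicle for 16 hr in ARE-luc HepG2 cells (1% dialyzed FBS); luminescence recorded 30 min after ONE-Glo addition at room temperature.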

[16] = qHTS assay for small molecule antagonists of the retinoid-related orphan receptor gamma (ROR-gamma) signaling pathway - cell viability counter screen (AID 720652; active = well fitted curve in the direction sought with a large enough effect in the repeat runs; an effect the other way counts as inactive or inconclusive;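 also: CHO reporter cells with doxycycline-induced ROR-gamma expression; compound exposure lasted 16 hr before ATP read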); details: RORgamma reporter cell line viability counter screen; series mostly up to 92.2 µM
Summary of the method: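 Steps: seed CHO cells bearing TET-inducible ROR and ROR response element-luciferase; rest 5 hr at 37 C; add compound, then doxycycline; incubate 16 hr; add CellTiter-Glo and read luminescence as ATP-based viability.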

[17] = qHTS assay for small molecule agonists of the antioxidant response element (ARE) signaling pathway measured by Nrf2-dependant transcriptional activity - cell viability counter screen (AID 720653; active = well fitted curve in the direction sought with a large enough effect in the repeat runs; an effect the other way counts as inactive or inconclusive); details: ARE-bla HepG2 viability, CellTiter-Glo ATP luminescence, 16 h; stronger effect = lower value
Summary of the method: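 ARE-bla HepG2 cells (2,000/well) rested 5 hrs at 37C/5% CO2, then exposed to compounds in DMSO for 16 hrs. Viability was read in the same wells as intracellular ATP by luminescence, 30 min at room temperature after reagent addition.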

[18] = qHTS assay for small molecule agonists of the antioxidant response element (ARE) signaling pathway (AID 651741; active = well fitted activation curve with a large enough effect in the signal ratio; the % refers to the signal ratio); details: HepG2 ARE-bla reporter, beta-lactamase FRET ratio, 16 h; series mostly up to 96 µM
Summary of the method: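 Reporter: beta-lactamase under ARE, stably in HepG2. Exposure: 16 h, 37 C, compounds delivered in DMSO by pin tool after 5 h cell preincubation. Readout: FRET substrate fluorescence after 2 h at RT.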

[19] = qHTS assay for small molecule activators of the p53 signaling pathway (AID 651743; active = well fitted activation curve with a large enough effect in the signal ratio, not every such curve was filed as active; the % refers to the signal ratio); details: HCT-116 p53RE-bla, beta-lactamase FRET ratio, 16 h; stronger effect = higher value
Summary of the method: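 Agonist-mode quantitative HTS in HCT-116 cells carrying a p53-response-element beta-lactamase reporter; 16 h compound treatment at 37 C, then FRET substrate loading for 2 h at room temperature and fluorescence read.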

[20] = qHTS assay to identify small molecules that stimulate interleukin-8 (IL-8) secretion (AID 651758; active = well fitted activation curve with a large enough effect in the signal ratio; the % refers to the signal ratio); details: HTRF ratio (665/615); series mostly up to 92.2 µM
Summary of the method: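 Quantitative HTS in THP-1 monocytic cells at 2000 cells per well, with 16 hrs compound incubation at 37 C. IL-8 in the medium was then quantified by HTRF immunoassay, read after 1-3 hrs at room temperature.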

Chain of Peroxisome proliferator-activated receptor alpha (Homo sapiens) (Q07869 whole entry, looked up): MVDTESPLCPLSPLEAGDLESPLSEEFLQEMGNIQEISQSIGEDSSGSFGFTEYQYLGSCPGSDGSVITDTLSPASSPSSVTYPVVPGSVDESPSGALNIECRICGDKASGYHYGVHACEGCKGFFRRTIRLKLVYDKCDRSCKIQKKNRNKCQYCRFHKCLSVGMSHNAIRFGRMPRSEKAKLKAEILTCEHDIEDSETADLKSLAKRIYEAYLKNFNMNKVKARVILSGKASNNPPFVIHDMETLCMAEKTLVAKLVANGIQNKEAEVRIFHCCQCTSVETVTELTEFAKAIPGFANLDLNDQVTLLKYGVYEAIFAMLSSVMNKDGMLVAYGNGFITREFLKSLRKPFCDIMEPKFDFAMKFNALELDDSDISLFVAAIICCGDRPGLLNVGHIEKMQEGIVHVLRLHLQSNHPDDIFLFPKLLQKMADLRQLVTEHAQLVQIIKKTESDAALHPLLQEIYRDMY
Chain of Voltage-gated inwardly rectifying potassium channel KCNH2 (Homo sapiens) (Q12809 whole entry, looked up): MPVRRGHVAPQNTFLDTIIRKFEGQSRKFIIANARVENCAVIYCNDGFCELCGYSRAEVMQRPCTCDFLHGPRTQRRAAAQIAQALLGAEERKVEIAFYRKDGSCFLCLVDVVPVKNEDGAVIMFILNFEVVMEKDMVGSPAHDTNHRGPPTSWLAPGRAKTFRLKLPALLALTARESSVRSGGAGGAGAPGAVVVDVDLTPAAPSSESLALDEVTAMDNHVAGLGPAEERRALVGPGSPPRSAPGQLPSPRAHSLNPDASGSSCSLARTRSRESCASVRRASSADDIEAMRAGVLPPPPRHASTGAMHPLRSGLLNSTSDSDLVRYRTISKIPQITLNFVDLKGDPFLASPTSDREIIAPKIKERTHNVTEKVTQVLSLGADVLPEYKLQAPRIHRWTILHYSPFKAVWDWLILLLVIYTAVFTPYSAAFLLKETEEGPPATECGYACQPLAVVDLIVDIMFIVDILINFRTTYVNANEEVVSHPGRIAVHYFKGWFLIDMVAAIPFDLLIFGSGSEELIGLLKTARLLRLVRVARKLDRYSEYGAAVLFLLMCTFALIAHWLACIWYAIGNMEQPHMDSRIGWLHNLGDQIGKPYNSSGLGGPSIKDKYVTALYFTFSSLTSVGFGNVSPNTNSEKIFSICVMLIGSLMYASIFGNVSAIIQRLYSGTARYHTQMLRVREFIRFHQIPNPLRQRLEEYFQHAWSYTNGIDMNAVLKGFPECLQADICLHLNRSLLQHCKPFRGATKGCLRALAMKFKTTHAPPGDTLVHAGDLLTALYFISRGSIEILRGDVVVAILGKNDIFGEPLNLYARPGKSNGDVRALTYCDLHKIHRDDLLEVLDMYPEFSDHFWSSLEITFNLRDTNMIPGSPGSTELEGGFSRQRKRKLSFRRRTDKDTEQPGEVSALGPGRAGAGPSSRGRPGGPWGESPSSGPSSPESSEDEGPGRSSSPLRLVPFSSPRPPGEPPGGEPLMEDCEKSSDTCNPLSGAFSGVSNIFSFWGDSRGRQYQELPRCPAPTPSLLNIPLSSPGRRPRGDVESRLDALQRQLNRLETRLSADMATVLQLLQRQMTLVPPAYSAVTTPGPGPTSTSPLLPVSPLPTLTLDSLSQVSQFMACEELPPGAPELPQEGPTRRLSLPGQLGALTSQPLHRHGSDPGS
Chain of Tumor necrosis factor (Homo sapiens) (P01375 whole entry, looked up): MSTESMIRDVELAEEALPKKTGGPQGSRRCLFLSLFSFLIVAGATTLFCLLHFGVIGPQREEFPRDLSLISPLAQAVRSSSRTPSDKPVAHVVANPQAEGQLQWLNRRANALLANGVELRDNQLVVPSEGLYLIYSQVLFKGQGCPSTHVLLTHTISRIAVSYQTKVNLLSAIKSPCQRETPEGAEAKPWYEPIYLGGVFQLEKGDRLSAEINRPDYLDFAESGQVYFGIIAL
Chain of Nuclear receptor ROR-gamma (Homo sapiens) (P51449 whole entry, looked up): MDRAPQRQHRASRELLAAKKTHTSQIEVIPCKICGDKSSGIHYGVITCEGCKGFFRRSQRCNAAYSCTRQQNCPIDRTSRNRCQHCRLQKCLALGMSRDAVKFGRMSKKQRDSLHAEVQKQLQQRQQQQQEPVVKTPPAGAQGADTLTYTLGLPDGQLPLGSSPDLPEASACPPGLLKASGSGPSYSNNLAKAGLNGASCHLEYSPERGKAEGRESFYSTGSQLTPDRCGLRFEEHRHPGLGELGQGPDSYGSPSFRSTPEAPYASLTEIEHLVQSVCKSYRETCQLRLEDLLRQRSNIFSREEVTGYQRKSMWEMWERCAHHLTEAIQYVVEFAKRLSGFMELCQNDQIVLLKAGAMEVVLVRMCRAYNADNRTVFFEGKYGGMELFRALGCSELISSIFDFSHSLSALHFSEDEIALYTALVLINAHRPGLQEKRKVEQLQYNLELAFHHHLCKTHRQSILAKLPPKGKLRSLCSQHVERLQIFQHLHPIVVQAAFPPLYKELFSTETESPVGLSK
Chain of Thyroid hormone receptor beta (Homo sapiens) (P10828 whole entry, looked up): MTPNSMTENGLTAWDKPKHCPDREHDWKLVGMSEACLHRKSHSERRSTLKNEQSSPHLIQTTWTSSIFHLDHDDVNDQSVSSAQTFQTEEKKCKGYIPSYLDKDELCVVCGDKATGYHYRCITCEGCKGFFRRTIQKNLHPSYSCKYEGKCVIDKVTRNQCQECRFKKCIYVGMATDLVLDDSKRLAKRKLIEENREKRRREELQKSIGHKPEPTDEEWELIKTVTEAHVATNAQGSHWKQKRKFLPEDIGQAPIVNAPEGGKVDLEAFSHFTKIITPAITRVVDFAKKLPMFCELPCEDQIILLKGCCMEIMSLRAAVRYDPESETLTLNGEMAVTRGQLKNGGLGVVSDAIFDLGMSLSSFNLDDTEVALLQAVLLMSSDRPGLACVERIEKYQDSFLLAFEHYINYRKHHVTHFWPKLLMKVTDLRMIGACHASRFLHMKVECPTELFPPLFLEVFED
Chain of Retinoic acid receptor RXR-alpha (Homo sapiens) (P19793 whole entry, looked up): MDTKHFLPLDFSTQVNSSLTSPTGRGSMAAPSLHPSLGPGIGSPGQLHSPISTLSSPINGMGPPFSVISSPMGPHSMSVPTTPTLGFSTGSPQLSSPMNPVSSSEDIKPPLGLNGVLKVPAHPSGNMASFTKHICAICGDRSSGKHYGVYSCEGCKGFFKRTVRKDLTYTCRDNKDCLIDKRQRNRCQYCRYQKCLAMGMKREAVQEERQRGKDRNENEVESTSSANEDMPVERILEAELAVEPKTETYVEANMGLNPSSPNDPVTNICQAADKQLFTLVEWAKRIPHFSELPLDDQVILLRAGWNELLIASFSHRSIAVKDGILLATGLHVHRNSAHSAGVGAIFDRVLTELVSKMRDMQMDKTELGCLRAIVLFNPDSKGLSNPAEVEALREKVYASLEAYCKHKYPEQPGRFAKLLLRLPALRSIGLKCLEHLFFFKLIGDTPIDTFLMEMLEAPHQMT

SMILES	max response [1]	outcome [2]	outcome [3]	max response [4]	max response [5]	activity change % (negative = inhibition) [6]	Potency [7]	activation [8]	Potency [9]	Potency [10]	Potency [11]	activation [12]	max response [13]	Potency [14]	outcome [15]	Potency [16]	max response [17]	Potency [18]	activation [19]	Potency [20]
CCCCCCCCCCCCC1CO1 (configuration not stated)	-5.24%	inactive	inactive	-6.03%	7.51% (inactive)	-0.964% (inactive)	inactive	0.702% (inactive)	inactive	inactive	inactive	0.974% (inactive)	-4.01% (inactive)	inactive	inactive	inactive	1.04% (inactive)	–	–	–
CC(N)CN (configuration not stated)	-2.32%	inactive	inactive	-2.44%	12.6% (inactive)	-4.82% (inactive)	–	0.0382% (inactive)	–	–	inactive	–	-3.51% (inactive)	–	inactive	inactive	0.44% (inactive)	inactive	-0.238% (inactive)	inactive
O=[N+]([O-])c1ccc(Cl)cc1Cl	-6.43%	inactive	inactive	-4.28%	10.3% (inactive)	17.6% (inactive)	inactive	0.0961% (inactive)	inactive	–	inactive	-1.71% (inactive)	-1.04% (inactive)	inactive	inactive	inactive	-19.5% (inactive)	–	–	–
CC(=O)OC(C)=O	-0.73%	inactive	inactive	-8.16%	5.52% (inactive)	16.3% (inactive)	–	-1.18% (inactive)	inactive	–	inactive	1.76% (inactive)	-5.07% (inactive)	inactive	inactive	inactive	5.05% (inactive)	inactive	1.52% (inactive)	–
C=CCn1c(=O)n(CC=C)c(=O)n(CC=C)c1=O	-13.5%	inactive	inactive	-12.4%	6.59% (inactive)	-0.231% (inactive)	inactive	–	inactive	–	inactive	–	-0.851% (inactive)	inactive	inactive	inactive	-13.5% (inactive)	–	0.0041% (inactive)	–
c1ccc2c(c1)Oc1ccccc1S2	-9.36%	inactive	inactive	-7.12%	5.17% (inactive)	-3.93% (inactive)	–	-0.203% (inactive)	inactive	inactive	inactive	–	-0.0488% (inactive)	–	inactive	inactive	6.9% (inactive)	inactive	0.189% (inactive)	inactive
